This is part of a sample that, as a whole, favours compounds with a hit. Of some 83,000 tested, about 20% had one in any assay.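 A percent growth of 40 corresponds to 60% growth inhibition; 0 means no net growth; -100 means all cells died. Active threshold: below 10.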 Values without a mark were called inactive. Calls of active or inactive are those of the source.
These molecules were tested on MDA-MB-468 breast (assay: NCI-60 one-dose screen, 48 h (100 = growth as untreated, 0 = no growth, -100 = all killed)). Conditions: 10 µM unless noted.
Work on `CCCNC(=O)Oc1ccc(/C(=C(\C)c2ccccc2)c2ccc(OCCCN(C)C)cc2)cc1` yielded a growth of 83.4%.
`COc1cc([C@@H](CCO)C[C@H](C)c2ccc3ccccc3c2)cc(OC)c1OC` was tested, and the growth was 17.2%.
`C=C1CC[C@@]2(C#N)[C@H]3[C@H](CC[C@@H]2C)[C@@H](C)C[C@@H](CC(C)(C)C#N)[C@H]13` showed a growth of 59.7%.
`COc1cc2c(Oc3ccc4[nH]c(C)cc4c3F)ncnc2cc1OCCCN1CCCC1` gave a growth of 99.4%.
`CC(C)CCN(CCC(C)C)CC(O)c1cc2c(c3ccccc13)CCCC2` (stereo not given) was tested, and the growth was 54%.
Molecule `CCC(=O)Oc1ccc2ccccc2c1` has a growth of 96.8%.
`O=S(=O)(O)CCl` showed a growth of 108%.
Molecule `CCCCC/C(=C\c1ccccc1)C1OC(C)C(C)O1` (stereo not given) has a growth of 98.8%.
For `COc1ccc(-c2cnc(-c3ccc(Cl)cc3)[nH]2)cc1OC`, the growth was 84.7%.
Molecule `COc1ccc(COc2cc3oc(=O)c4cc(C(C)O)ccc4c3cc2OC)cc1` (stereo not given) has a growth of 41%.
Work on `C=C1CCC2C3(C)COC(c4ccccc4)OC3CCC2(C)C1C/C=C1/C(=O)OCC1O` (stereo not given) yielded a growth of 30.6%.
With `CC(=O)n1nc(C(=O)OC(C)C)c2cc(C)c(C)cc21` the growth was 92.9%.
In the case of `CN1CCN(CCCOc2cccc3nc(Nc4ccc(Cl)c(C(F)(F)F)c4)ccc23)CC1`, the growth is reported as -2.83% (active).
For `Nc1nc(-c2ccnc(Cl)c2)nn1-c1nc2ccccc2s1`, the growth was 107%.
In the case of `O=C(NCCNc1nccc(-n2ccc3cccnc32)n1)c1ccc(C(F)(F)F)cc1`, the growth is reported as 110%.
`COc1ccc(NC(=O)c2ccc(/C=C/C(=O)c3ncc[nH]3)cc2)cc1` was tested, and the growth was 44.3%.
`O=c1[nH]c(-c2ccc(Cl)cc2)nc2sc3c(c12)CCCC3` gave a growth of 82.2%.
`CC[C@]12C=CCN3CC[C@@]4(c5cc([C@H]6CCC(=O)N6)c(OC)cc5N(C)[C@H]4[C@@](O)(C(=O)OC)[C@@H]1OC(C)=O)[C@@H]32` gave a growth of 110% [2.5 µM].
`CN(C)c1ccc(/C=C/c2sc3ccc4ccccc4c3[n+]2C)cc1` was tested, and the growth was -86.4% (active).
For `C#Cc1cccc(Nc2ncnc3ccc(-c4cncc(NS(C)(=O)=O)c4)cc23)c1`, the growth was -40.3% (active).
`CN(C)c1ccc(-c2ccc3[nH]c(=O)nc(-c4ccccc4)c3c2)cn1` was tested, and the growth was 42.4%.
`COc1ccc(C2=NNC(c3sc(Cl)nc3Cl)C2)cc1` (stereo not given) showed a growth of 70%.
In the case of `O=C(NC(=S)Nc1cccc(NC(=S)NC(=O)c2ccccc2)c1)c1ccccc1`, the growth is reported as 98.5%.
With `COc1cc(CN(CCC(O)N2CCCC2=O)Cc2ccc3c(c2)OCO3)cc(OC)c1OC` (stereo not given) the growth was 119%.
In the case of `C[C@@H]1C[C@H]2C(=O)O[C@@H](C)C(NC(=O)[C@H](Cc3cc(F)cc(F)c3)NC(=O)Nc3ccc(Cl)cc3F)C(=O)N3CCC[C@H]3C(=O)N3CCCC[C@H]3C(=O)N[C@@H](CO)C(=O)N2C1` (stereo not given in full), the growth is reported as -10.4% (active).
For `COc1ccc(-n2c(C)nc3c(c(C)nn3-c3ccccc3)c2=O)cc1`, the growth was -15.7% (active).
For `Cn1cc(C(=O)c2nc(-c3cn(C)c4ccc(F)cc34)no2)c2cc(F)ccc21`, the growth was 94.1%.
For `COc1ccc2c(c1)Nc1ccccc1S2`, the growth was 104%.
`COc1cc(-c2cc(-c3ccc(Nc4ncnc5cc(Cl)ccc45)cc3)nc(N3CCCCC3)n2)cc(OC)c1OC` showed a growth of 107%.
In the case of `Nc1n[nH]c2cccc(C#Cc3cccc(NC(=O)c4cccc(C(F)(F)F)c4)c3)c12`, the growth is reported as 79.3%.
For `C=CCn1c(CN2CCN(c3cc4c(cc3F)c(=O)c(C(=O)O)cn4C3CC3)CC2)n[nH]c1=S`, the growth was 105%.
`COc1ccc(-c2nc(-c3nc4cc(C)c(C)cc4[nH]3)cc3c2[nH]c2ccccc23)cc1` was tested, and the growth was -27.7% (active).
`Cc1ccc(N2C3c4ccccc4N(S(=O)(=O)c4ccc(C)cc4)C2c2ccccc2N3S(=O)(=O)c2ccc(C)cc2)cc1` was tested, and the growth was 120%.
For `CC(C)[C@@H]1NC(=O)[C@]2(C)CSC(=N2)c2ccnc(c2)CNC(=O)C[C@@H](/C=C/CCS)OC1=O`, the growth was 42.7%.
In the case of `COc1ccc(C2CC(c3cccc(Nc4ccnc5cc(Cl)ccc45)c3)=NN2C=O)cc1` (stereo not given), the growth is reported as 7.85% (active).
`CCOC(=O)C(Cc1ccccc1)n1c(O)c(/C=N/c2ncc(Cc3ccc(Cl)cc3Cl)s2)sc1=S` (stereo not given) was tested, and the growth was -0.681% (active).
In the case of `O=Cc1ncc(-c2ccc(C(F)(F)F)cc2)c(NC2CCCCCC2)n1`, the growth is reported as 2.41% [100 µM] (active).
`NC(=O)NC1(C(=O)O)CCCC1` showed a growth of 119%.
Molecule `COc1cc(Cl)cc(-c2nn(-c3cccc(NC(=O)c4ccc(Cl)c(Cl)c4)c3)cc2-c2ccncc2)c1` has a growth of 54.6%.
`CNC(=O)c1cc(N2CCc3cc(NC(=O)Nc4ccc(Cl)c(Cl)c4)ccc32)ccn1` gave a growth of 84.5%.
